Experimental data from PubChem BioAssay AID485364 (National Center for Advancing Translational Sciences (NCATS), 2010).
Screen size: about 360,000 compounds; about 11,000 (3.1%) were called active. Inconclusive results (about 4%) are left out. Many of the other results were omitted from the sample, so actives are more common in it than they were. Unmarked numbers belong to inactive results. Calls come from the whole dose curve; as a rule, active = well fitted inhibition curve with a large enough effect; inconclusive = small, poorly fitted or top-dose-only effect; inactive = no such curve, though single readings can be large or run the other way.

Target: Schistosoma mansoni thioredoxin glutathione reductase (TGR) (UniProt Q962Y6)
Test: qHTS Assay for the Inhibitors of Schistosoma Mansoni Peroxiredoxins; note: nearly all actives have a fitted effect of over 60% in size
Details: purified TGR, DTNB reduction, TNB absorbance 405 nm; series mostly up to 114 µM; activity change, negative = inhibition: at the top concentration
In short: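 First, TGR (20 nM dispensed) and NADPH were mixed with compound. Second, a 15 min room-temperature incubation followed. Third, further NADPH and then DTNB were added to start the reaction. Finally, TNB absorbance was monitored kinetically.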
% is set by controls: 0 for no effect and ±100 for the full control effect; potency is the fitted concentration of half-maximal effect.

SMILES	activity change, negative = inhibition [%]	Potency
CCOC(=O)c1ccc(NC(=O)CC2C(=O)N(c3ccccc3)C(=O)N2Cc2cccs2)cc1 (centres undefined)	4.52	–
Cc1ccc(Cl)cc1N1CCN(C(=O)c2cn(C)c3ccc(S(=O)(=O)N(C)C4CCCCC4)cc3c2=O)CC1	4.1	–
CC(C)Cn1c(=O)c2ccccc2n2c(CCC(=O)N3CCN(c4cccc(Cl)c4)CC3)nnc12	6.71	–
O=C(CC1OC(=O)c2ccccc21)NC1CCCCC1 (centres undefined)	-20.2	–
Cc1ccc2c(=O)c(C(=O)c3cccc(Cl)c3)cn(CC(=O)NCc3ccccc3)c2n1	5.5	–
O=C(OCC(=O)c1c[nH]c2ccccc12)c1cccc(O)c1	1.01	–
Cc1ccc2c(c1)N(C(=O)Nc1ccc(Br)cc1F)CCO2	12.1	–
COc1cc(CNCCSc2nnnn2C)ccc1OCc1ccc(Cl)cc1Cl	0.744	–
CC(=O)N1CCCc2cc(S(=O)(=O)N3CCC(C(=O)NC4CCCCC4)CC3)ccc21	5.19	–
CCc1cnc2c(c1SCC(=O)N1CCC(C)CC1)c(=O)n(C)c(=O)n2C	-0.0016	–
O=C(CNC(=O)c1ccccc1)Oc1ccc([N+](=O)[O-])cc1	–	11.2 µM (active)
O=c1[nH]c(O)c(C=Nc2cc(F)cc(F)c2)c(=O)[nH]1	-25.8	–
CC(=O)c1ccc(N2CCN(c3nc4c(S(=O)(=O)c5ccccc5)nnn4c4ccc(Cl)cc34)CC2)cc1	1.2	–
COc1ccccc1C(=O)Nc1ccc(OCc2nnc3c4ccccc4c(C)nn23)cc1	-1.05	–
O=c1cc(CO)oc(C(Nc2cccc(C(F)(F)F)c2)c2ccccn2)c1O (centres undefined)	–	11.2 µM (active)
Cc1cccc(NC(=O)c2ccc(COc3ccccc3[N+](=O)[O-])o2)n1	-4.93	–
COc1cc(OC)cc(-c2nc3nc(C)c(CCC(=O)Nc4ccccc4)c(C)n3n2)c1	-3.65	–
COc1cccc(N2CCN(C3CC(=O)N(c4ccc(Cl)cc4)C3=O)CC2)c1 (centres undefined)	–	39.8 µM (active)
COC(=O)c1scc(-c2ccccc2)c1S(=O)(=O)Nc1ccccc1	–	inactive
O=C(O)c1ccc(Nc2nc(-c3ccccc3)c3cc(Br)ccc3n2)cc1	1.15	–
COc1ccccc1C(CNC(=O)c1cccc(S(=O)(=O)Nc2ccc(F)cc2)c1)N(C)C (centres undefined)	-7.49	–
N#Cc1nc(/C=C/c2ccc(F)cc2)oc1NCc1ccc(F)cc1	0.688	–
O=C(CC1C(=O)N(c2ccccc2)C(=O)N1CCc1cccs1)Nc1ccc(F)cc1 (centres undefined)	-4.99	–
Cc1cc(C)c(/C=C/c2onc(C)c2S(=O)(=O)N2CCC(C(=O)Nc3ccc(Cl)cc3C)CC2)c(C)c1	1.13	–
CN(C(=O)COC(=O)c1cc(-c2ccco2)nc2ccccc12)C1CCS(=O)(=O)C1 (centres undefined)	–	3.55 µM (active)

SMILES	activity change, negative = inhibition [%]	Potency
CCC(=NCc1ccco1)c1c(O)n(Cc2ccccc2)c(=O)[nH]c1=O	–	28.2 µM (active)
O=S(=O)(c1ccccc1)c1nc(-c2ccc(Cl)cc2Cl)oc1N1CCCCC1	-2.81	–
Cc1nc2ccn(Cc3cccs3)c(=O)c2cc1C(=O)NCc1ccc(Cl)cc1	-4.6	–
CCOC(=O)c1ccc(NC(=O)Cn2c(=O)n(-c3ccc(C)cc3)c(=O)c3c2cnn3C)cc1	1.17	–
CCc1cc(C(N)=O)c(NC(=O)c2ccc(OC)cc2)s1	3.99	–
O=C(CSc1oc(-c2ccco2)nc1S(=O)(=O)c1ccc(Cl)cc1)c1ccccc1	-4.02	–
CCOc1cccc(CNC(=O)c2ccc(N3CCCC3)c(NC(=O)Nc3ccccc3CC)c2)c1	-5.43	–
C#CCOCCOCCOCCNc1nc(N2CCN(C(=O)[C@H](CCC(=O)O)n3cc(C(N)CO)nn3)CC2)nc(N2CCN(C(=O)[C@H](Cc3ccc(O)cc3)n3cc(C(N)[C@H](C)CC)nn3)CC2)n1 (some centres undefined)	–	35.5 µM (active)
CCCCN(CC)C(=O)c1c[nH]c2ccc(S(=O)(=O)Nc3cccc(OC)c3)cc2c1=O	3.28	–
Cc1cc(Cl)ccc1N1C(=O)CC(SCCC(=O)O)C1=O (centres undefined)	–	39.8 µM (active)
COC(=O)c1sccc1NC(=O)c1ccc(Cl)cc1	-1.81	–
CCCNC(=O)c1ccc2c(c1)ncn2-c1ccc(C)cc1C	9.84	–
CCOCCCn1c(SCC(=O)Nc2ccc(CC)cc2)nc2ccccc2c1=O	-1.27	–
Cn1c(=O)c2c(SCC(=O)NCC3CCCO3)nc(-c3ccccc3F)nc2n(C)c1=O (centres undefined)	4.44	–
COc1ccc(NS(=O)(=O)c2cc3c4c(c2)CC(=O)N4CCC3)cc1Cl	-0.0014	–
CN(C)S(=O)(=O)c1ccc(C(=O)N(Cc2cccnc2)c2nc3c(F)cc(F)cc3s2)cc1	0.57	–
C=C(C)CNC(=S)Nc1ccc(S(=O)(=O)Nc2cnc3ccccc3n2)cc1	–	11.2 µM (active)
CCOC(=O)c1ccc(-c2ccc(/C=C(\C#N)C(=O)Nc3ccc(OCC)cc3)o2)cc1	8.1	–
O=C(CCn1ccc2cc(S(=O)(=O)N3CCCC3)ccc21)NCc1cccc(Cl)c1	-5.15	–
CCS(=O)(=O)c1cc([N+](=O)[O-])c(Sc2ccccc2N)s1	–	20 µM (active)
CCCOc1ccc(NC(=O)CC2C(=O)N(C)C(=S)N2Cc2ccc3c(c2)OCO3)cc1 (centres undefined)	6.8	–
Cc1ccc(C)c(NC(=O)C2CCCN(S(=O)(=O)c3cn(C)cn3)C2)c1 (centres undefined)	4.47	–
O=C(Nc1ccccc1N1CCCCC1)c1ccc2nccnc2c1	–	79.4 µM (active)
O=C(NCc1ccco1)c1cccn2c(=O)c3c4c(sc3nc12)CCCC4	–	12.6 µM (active)
Cc1cccc(NC(=O)CSc2nc(-c3ccco3)cc(C(F)(F)F)n2)c1C	12.2	–

SMILES	activity change, negative = inhibition [%]	Potency
COC(=O)c1nc(NC(=O)c2ccc(C(C)(C)C)cc2)n[nH]1	3.65	–
COc1cccc(C(=O)NC2(C(F)(F)F)C(=O)Nc3c2c(=O)[nH]c(=O)n3-c2ccc(C)cc2)c1 (centres undefined)	6.41	–
O=C(CSc1ncc(CO)n1Cc1ccc(Cl)cc1)NCc1ccc(F)cc1	-2.38	–
Cc1ccc(NC(=O)CN2c3ccccc3S(=O)(=O)c3ccccc32)cc1F	0.675	–
Cc1ccc(OCC(=O)Nc2ccc(Cl)c(-c3nc4ccccc4[nH]3)c2)cc1C	1.61	–
CC(C)CNC(=O)CC(c1ccccc1)c1c(O)ccc2ccccc12 (centres undefined)	-1.45	–
Cc1ccc2nc(N3C(=O)C(O)=C(C(=O)c4ccco4)C3c3cccc(O)c3)sc2c1 (centres undefined)	-23.4	–
O=C(N/N=C/c1ccco1)c1csc2c1CCCC2	–	44.7 µM (active)
Brc1cccc(-c2nnn3c2nc(NC2CCCCC2)c2ccccc23)c1	37	–
CCOc1ccccc1NS(=O)(=O)c1c[nH]c(C(=O)OC)c1	0.0214	–
Cc1ccc(CNC(=O)CCc2c(C)nn(-c3ccc(N4CCCC4)nn3)c2C)cc1	2.15	–
CCOc1ccc(C2C(C(=O)Nc3ccc(Cl)cc3)=C(C)Nc3nc(C(F)(F)F)nn32)cc1 (centres undefined)	-2.26	–
O=S(=O)(Nc1ncccn1)c1ccc(NS(=O)(=O)c2cccc(Cl)c2Cl)cc1	1.1	–
Cc1cccc(C)c1-n1ncc(C(=O)NCCCN2CCCCC2)c1C1CCN(C(=O)OC(C)(C)C)CC1	4.07	–
Cc1ccc(-c2nc(CS(=O)CC(=O)NC3CCCC3)c(C)o2)cc1 (centres undefined)	–	22.4 µM (active)
Cc1cc(/C=C2\SC(=Nc3ccc(N4CCOCC4)cc3)N(C)C2=O)c(C)n1-c1cccnc1	-22.7	–
Cc1ccccc1-c1nnc(SCC(=O)NCc2ccc3c(c2)OCO3)n1C	-18.6	–
COc1cc(OC)c(C2C=C(C(=O)O)Nc3ncnn32)cc1OC (centres undefined)	-1.91	–
O=C(CCl)Nc1ccc(Sc2ccc(NC(=O)CCl)cc2)cc1	–	2.82 µM (active)
CC(C)(C)C(=O)CSc1ccc(S(=O)(=O)N2CCCC2)cn1	6.79	–
O=C(CC(c1cccs1)N1Cc2ccccc2C1=O)Nc1ccc(F)c(F)c1 (centres undefined)	11.1	–
O=C(CSc1nc(-c2ccccc2)cs1)Nc1cccc([N+](=O)[O-])c1	7.7	–
COc1ccc(CCNC(=O)c2ccc3c(c2)sc2nc(-c4ccc(C)cc4)cn23)cc1OC	-1.96	–
COc1cc2c(=O)c(S(=O)(=O)c3ccc(C(C)C)cc3)cn(Cc3ccccc3C)c2cc1OC	-0.789	–
Cc1ccc(NC(=O)Nc2sc3nc4n(c(=O)c3c2C)CCC(C)CC4)c(Cl)c1 (centres undefined)	4.36	–

SMILES	activity change, negative = inhibition [%]	Potency
CCN(CCCNC(=O)Cn1ncc2c3ccccc3n(C)c2c1=O)Cc1ccccc1	-0.585	–
O=C(CSc1ccc(-c2ccccn2)nn1)Nc1ccccc1	1.31	–
C=CS(=O)c1sc(Cl)c(N2CCOCC2)c1[N+](=O)[O-] (centres undefined)	–	0.199 µM (active)
CCOC(=O)c1scc(-c2ccccc2)c1S(=O)(=O)Nc1ccccc1F	-1.54	–
O=C(NCC(c1ccco1)N1CCc2ccccc21)c1cccc(F)c1 (centres undefined)	2.37	–
COCCn1nnnc1C(c1cc2ccc(OC)cc2[nH]c1=O)N1CCc2ccccc2C1 (centres undefined)	–	44.7 µM (active)
CCC(=O)Nc1ccccc1-c1nc2ccccc2n(CC(=O)Nc2ccc(C)c(C)c2)c1=O	4.89	–
COc1ccc(C)cc1NC(=O)CN1c2cccc3cccc(c23)S1(=O)=O	-12.4	–
COC(=O)c1cc(S(=O)(=O)N2CCN(c3cc(Cl)ccc3C)CC2)c[nH]1	2.69	–
COc1ccccc1Nc1c2c(nc3ccc(NC(=O)/C=C/c4cc(OC)c(OC)c(OC)c4)cc13)CCCC2	0.0236	–
Cc1ccc(C)c(N2CCN(C(=O)CCc3c(C)nc4c(c3C)c(=O)n(C)c(=O)n4C)CC2)c1	0.107	–
Cc1cc(C)cc(NS(=O)(=O)c2ccc(-c3cc(C)no3)s2)c1	-1.74	–
COc1ccc(S(=O)(=O)NCC(c2ccc(N(C)C)cc2)N2CCCC2)cc1 (centres undefined)	-1.69	–
O=C(NCCCN1CCOCC1)c1ccc([N+](=O)[O-])cc1[N+](=O)[O-]	0.872	–
Cc1ccc(/C=C(\C#N)C(=O)Nc2cccc3ncccc23)o1	–	20 µM (active)
CCOC(=O)C(C(=O)OCC)C(C#N)c1ccccc1 (centres undefined)	-0.421	–
CC(=O)Nc1c(C)nn(-c2ccccc2)c1N1CCC(C(=O)Nc2cc(Cl)ccc2C)CC1	-5.66	–
CCOc1ccc(OCC)c(Nc2nc3ccccc3n3nnnc23)c1	1.06	–
Cc1ccc(-n2c(=O)c3cccnc3n2CC(=O)Nc2ccccc2C(F)(F)F)cc1C	-13	–
CCCCSc1ncnc2c1sc1nc(N3CCOCC3)c3c(c12)CCCC3	5.26	–
CCCCn1c(=O)c2oc3ccccc3c2n(CC(=O)Nc2ccccc2OC)c1=O	9.58	–
O=C1NC(=O)N(Cc2ccco2)C(=O)/C1=C\c1cccn1CCOc1ccccc1	–	11.2 µM (active)
COc1ccc(CCNC(=O)C(Sc2ccccn2)c2ccccc2)cc1OC (centres undefined)	2.91	–
CCOC(=O)c1c(-c2ccc(-c3ccccc3)cc2)csc1NC(=O)CCC(=O)O	1.62	–
